# According to PubChem BioAssay (NCI):
# This is part of a sample that, as a whole, favours compounds with a hit. Of some 83,000 tested, about 20% had one in any assay.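 Step 1: grow cells in 96-well plates. Step 2: add test compound at a single concentration. Step 3: incubate 48 h. Step 4: record percent growth.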 A number with no mark means an inactive call. Active and inactive are the calls of the source.
# Test system: T-47D breast
# Assay: NCI-60 one-dose screen, 48 h (100 = growth as untreated, 0 = no growth, -100 = all killed)
# Conditions: 10 µM unless noted
# Method: Growth inhibition of the T-47D human tumor cell line is measured as a screen for anti-cancer activity. Cells are grown in 96 well plates and exposed to the test compound for 48 hours. Compounds are tested at a single concentration, which is 10^-5 M for most compounds. The reported endpoint is percent growth (GI% or GIPRCNT), where numbers from 0 - 100% represent growth inhibition, and numbers from -100% - 0 represent cell death. For example, a value of 40 represents 60% growth inhibition. A value of 0 means no net growth occurred over the course of the experiment. A value of -40 indicates 40% of cells at the beginning of the experiment died by the end of the experiment. A value of -100 means all cells are dead at the end of the experiment.
# NCI-60 Human Tumor Cell Lines Screen was performed using the standard one-dose NCI protocol, which is described in more detail at https://dtp.cancer.gov/discovery_development/nci-60/default.htm.
# Compounds with GIPRCNT values below 10 were considered active. Activity score was based on GIPRCNT using the following formula: […]
# Score is 0 for GIPRCNT values of 100 or above, 50 for GIPRCNT values of 0, and 100 for GIPRCNT values of -100.
row,Structure (SMILES),growth
1,CCCCCCCCCCCCCCCCOCCCOP(=O)(O)C1CCCN(O)C1=O (stereo not given),43.2%
2,COc1ccccc1N1CCCCC1,99.1%
3,O=C(CSc1nnc(-c2cnccn2)n1-c1ccccc1)c1ccc(Cl)cc1,85.9%
4,CCO/C=N/C1=C(C#N)C(c2ccc(Cl)cc2)c2sc3c(F)cccc3c2O1 (stereo not given),54.8%
5,CCOC(=O)C1=C(N)Oc2c(sc3c(F)cccc23)C1c1ccc(O)cc1 (stereo not given),26.5%
6,Oc1c(Br)cc(Br)c2ccc(Cn3cc(-c4ccccc4C(F)(F)F)nn3)nc12,83.8%
7,CNC(=O)c1ccccc1Oc1nc(Nc2cc(OC)c(OC)c(OC)c2)ncc1Br,62.2%
8,CCOC(=O)c1cc2c(n1C)-c1nc(NC(C)=O)sc1CCC2,51.8%
9,COc1ccc(C2=C(Nc3ccc(C(=O)Nc4ccccc4)cc3)C(=O)N(C)C2=O)cc1,68.8%
10,CCOC(=O)c1cc2c(n1Cc1cc(OC)c(OC)c(OC)c1)-c1nc(N)sc1CCC2,43.3%
11,O=c1[nH]c(Cc2nc3ccccc3s2)nc2cc(Br)ccc12,54.2%
12,O=C(/C=C(/C=C/c1ccc2[nH]ccc2c1)OB(F)F)/C=C/c1ccc2[nH]ccc2c1,6.23% (active)
13,O=C(CSc1nc2sc3c(c2c(=O)n1-c1ccccc1)CCCCC3)N/N=C/c1cccc([N+](=O)[O-])c1,64.1%
14,COc1ccc(C(=O)Nc2cccc(-c3cc(=O)c4c(OC)c(OC)c(OC)cc4o3)c2)cc1,45%
15,CCOC(=O)c1c(NC(=O)c2ccc(Cl)cc2)sc2c(CN(C)C)c(O)ccc12,71.4%
16,COc1cc(C2CC(c3ccc(Nc4nc(Nc5ccc(Cl)cc5)nc(Nc5ccc(Cl)cc5)n4)cc3)=NN2C(C)=O)cc(OC)c1OC (stereo not given),69.2%
17,O=C(/C=C/c1ccco1)Nc1ncc(Cc2cccc(C(F)(F)F)c2)s1,21.5%
18,O=C(Nc1ccccc1)Nc1ncnc2c1ncn2-c1ccc(Cl)cc1,63.8%
19,CCOC(=O)n1cc(-c2nonc2-c2cn(C(=O)OCC)c3ccc(Br)cc23)c2ccccc21,52.9%
20,CCC(C)N(CCNc1cc(OC)cc2cccnc12)CC(C)C (stereo not given),6.53% (active)

row,Structure (SMILES),growth
1,NC(Cc1ccc(O)c([N+](=O)[O-])c1)C(=O)O (stereo not given),103%
2,COC(=O)c1c2c(c(C)[n+]([O-])c1C)C(=O)C(NCc1cccc(OC)c1)=CC2=O,11.5%
3,CCCOC(=O)Nc1nc2ccc(SCC(C)C)cc2s1,37.8%
4,O=C1/C(=C/c2ccc([N+](=O)[O-])cc2)COc2ccc(O)cc21,79.4%
5,N#Cc1ccc(O)c(C2=NCC(c3ccccc3)O2)c1 (stereo not given),-5.7% (active)
6,Cc1ccccc1/C=C/C(=O)c1cccc(OCCCOc2cccc(C(=O)/C=C/c3ccccc3C)c2)c1,73.2% [3 µM]
7,CCN(CC)CCn1c2ccc(O)cc2c2sc3cc(O)ccc3c(=O)c21,50.4%
8,OB1OCc2cc(/C=C/c3cccc(C(F)(F)F)c3)ccc21,20.4%
9,Cn1c(I)c(C#CCO[Si](C)(C)C(C)(C)C)c(=O)[nH]c1=O,61.9%
10,COC(CC(F)F)c1cn(S(=O)(=O)c2ccc(C)cc2)c2ccccc12 (stereo not given),30.8%
11,O=C(CN1CCOCC1)Nc1nc(-c2cc3ccccc3oc2=O)cs1,111%
12,CN(C)CC1CCC(CN(C)C)C1=O (stereo not given),106%
13,NC(=O)c1cccc(-n2ccc3cc(NC(=O)c4ccc(N5CCOCC5)c(C(F)(F)F)c4)ccc32)n1,3.32% (active)
14,O=S(=O)(Nc1cc(Cl)ccc1Cl)c1ccc(-c2cnc(C3CC3)o2)cc1,28.7%
15,COc1ccc(C(O)c2cc3c(N)c(C(=O)Nc4cccc(Br)c4)sc3nc2C)cc1 (stereo not given),53.2%
16,NNc1nc(-c2cccnc2)nc2c1sc(=S)n2-c1ccccc1,62.9%
17,COC12C=C/C(=C(/C(=O)OCc3ccncn3)C(=O)CCCCCCCCC3(OC)C=C/C(=C(/C(=O)OCc4ccncn4)C(=O)CCCCCCCC1)O3)O2,25.3%
18,Clc1cc(Cl)c(Cl)c(-c2nnc(SCc3ccncc3Br)o2)c1,96.1%
19,CC(=O)N1N=C(c2ccc(C(F)(F)F)c(F)c2)CC1c1[nH]c(C)c(C(=O)NCC(F)(F)F)c1C (stereo not given),43.5%
20,c1cnc2c(-c3nc4ccc5[nH]ncc5c4c4c3CCCC4)c[nH]c2c1,38.1%
